# According to PubChem BioAssay AID651703 (Broad Institute, 2012):
# About 970 (81%) of roughly 1,200 compounds were called active. No rule for the calls is given here. The set was probably picked from earlier hits. The list is a sample of the results. Results with a measured potency or affinity are listed apart.
# Target: Transforming acidic coiled-coil-containing protein 3 (Homo sapiens) (UniProt Q9Y6A5)
# Assay: ARNT/TACC3 interaction disruptors, potency, confirmation, biochemical, AlphaScreen, cherry-picked samples (AID 651703);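 also: TACC3 partner is the GST-tagged E629A mutant dimer; hits lower the signal meaning they disrupt ARNT binding to TACC3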
# Details: AlphaScreen His-ARNT PAS-B / GST-TACC3 binding, luminescence; series mostly up to 68 µM; activity change, negative = inhibition: at the top concentration
row,Compound,"activity change, negative = inhibition"
1,COc1ccc(-c2nc(CN3CCC(C(=O)NC4CCCc5ccccc54)CC3)c(C)o2)cc1OC (configuration not stated),-10.4% (inactive)
2,O=C(C[C@@H]1CC[C@H](NC(=O)CN2CCOCC2)[C@H](CO)O1)NCCc1ccncc1,-4.91% (inactive)
3,CN(C)S(=O)(=O)N1CCN(S(=O)(=O)c2ccc(F)cc2)CC1,-10.6% (inactive)
4,Cc1nnc(NC(=O)CSc2nnc(CNC(=O)c3ccc(F)cc3)o2)s1,-20.2% (inactive)
5,COc1ccc2cc1Oc1ccc(cc1)C[C@H]1c3cc(c(OC)cc3CCN1C)Oc1c(OC)c(OC)cc3c1[C@@H](C2)N(C)CC3,-30.8% (inactive)
6,CCC(C(=O)Nc1ncn[nH]1)(C(F)(F)F)C(F)(F)F,-1.07% (inactive)
7,CC(=O)c1cccc(NC(=O)N2CCCC2C(=O)NCc2ccccc2)c1 (configuration not stated),1% (inactive)
8,COc1ccc(/C(C)=N\NC(=O)CSc2nnc(C)s2)cc1,-24.7% (inactive)
9,O=C(NCC1CC1)c1cc(-c2ccccc2)on1,4.25% (inactive)
10,NS(=O)(=O)c1ccc(CCNC(=O)c2ccc3c(c2)OCO3)cc1,-4.8% (inactive)
11,O=C(NCCCO)c1cc(-c2ccccc2)on1,-4% (inactive)
12,Oc1c(Br)cccc1/C=N/c1ncn[nH]1,-15.4% (inactive)
13,Cn1c(=NC(=O)c2cnccn2)sc2ccccc21,-0.733% (inactive)
14,O=C1NC[C@H](c2ccccc2)OC(=O)[C@H](Cc2ccc(F)cc2)CC/C=C/C[C@@H]1CC(=O)N(CCO)Cc1ccccc1,-25.4% (inactive)
15,COc1ccc(Nc2nc(N)nc(CN3CCOCC3)n2)cc1,-9.11% (inactive)
16,Fc1ccc(/C=N/Nc2ncnc3nc[nH]c23)cc1F,-4.51% (inactive)
17,CCn1c(Cc2ccccc2)nnc1SCC(=O)Nc1ccc(N)cc1,-17.3% (inactive)
18,COCCNC(=O)Cn1cc(C(=O)c2cccs2)c2ccccc21,-0.504% (inactive)
19,C[C@H]1CCCCO[C@H](CN(C)C(=O)Nc2ccc(F)cc2)[C@@H](C)CN([C@@H](C)CO)C(=O)c2cc(NS(=O)(=O)c3ccc(Cl)cc3)ccc2O1,-35.2% (inactive)
20,CC(OC(=O)Cc1c(F)cccc1Cl)C(=O)NC1(C#N)CCCCC1 (configuration not stated),-14.1% (inactive)
21,Nc1ccc(C(=O)Nc2ccc3c(O)cc(S(=O)(=O)O)cc3c2)cc1,-23.1% (inactive)

row,Compound,"activity change, negative = inhibition"
1,Cc1cc2c(NC(=O)CC(C)(C)CC(=O)O)cccc2nn1,-25.8% (inactive)
2,O=C(O)c1ccc(Br)c(S(=O)(=O)N2CCCC2)c1,11.2% (inactive)
3,CCN1CCN(c2ccc(NC(=O)c3cccc(S(=O)(=O)N4CCCC4)c3)cc2)CC1,-4.91% (inactive)
4,COc1cc(/C=N/NC(=O)CCN2CCN(c3ccccc3)CC2)cc(OC)c1OC,-13.7% (inactive)
5,O=C(Nc1cn2ccccc2n1)c1cc(-c2ccccc2)on1,-9.05% (inactive)
6,CC(NC(=O)COC(=O)c1ccc([N+](=O)[O-])o1)c1ccccc1 (configuration not stated),-13.2% (inactive)
7,COC(=O)c1[nH]c2ccc(C)cc2c1NC(=O)c1ccccc1[N+](=O)[O-],-4.8% (inactive)
8,O=C(NC1CCc2ccccc2C1)c1cc(-c2ccccc2)on1 (configuration not stated),-1.94% (inactive)
9,Cc1ccccc1Oc1nc(-c2ccccn2)nc2ccccc12,-33% (inactive)
10,CCOC(=O)CC(NC(=O)Cc1ccc(F)cc1)c1ccccc1Cl (configuration not stated),-4.53% (inactive)
11,COc1cc(C2Nc3ccccc3C(=O)N2NS(C)(=O)=O)c([N+](=O)[O-])cc1OC (configuration not stated),-16.7% (inactive)
12,NC1=NN=C(N2N=C(c3ccccc3)CC2(O)C(F)(F)F)n2ncnc2C1 (configuration not stated),-18.7% (inactive)
13,O=C1C=C(O)c2cccc(O)c2C1=O,-12% (inactive)
14,CCc1c(C)sc(NC(=O)C2CC(c3c(F)cccc3Cl)=NO2)c1C#N (configuration not stated),-1.98% (inactive)
15,CC[C@]1(O)CC2CN(CCc3c([nH]c4ccccc34)[C@@](C(=O)OC)(c3cc4c(cc3OC)N(C=O)[C@H]3[C@@](O)(C(=O)OC)[C@H](OC(C)=O)[C@]5(CC)C=CCN6CC[C@]43[C@@H]65)C2)C1 (some centres not stated),-12% (inactive)
16,COc1ccccc1C(=O)Nc1ccccc1N1CCCCC1,3.51% (inactive)
17,O=C(C[C@H]1C=C[C@@H](NC(=O)Nc2ccccc2)[C@@H](CO)O1)NCc1ccccn1,-11.4% (inactive)
18,Cc1ccc(N(C)S(=O)(=O)c2cccc(C(=O)Oc3ccc4c(C)cc(=O)oc4c3)c2)cc1,-27% (inactive)
19,Cc1ccc(S(=O)(=O)Cn2nnnc2C(c2ccccc2)N2CCN(c3ccccc3)CC2)cc1 (configuration not stated),-34.1% (inactive)
20,O=C(NC1Cc2ccccc2C1)[C@H]1N[C@H]2c3cccc(=O)n3C[C@H]2[C@@H]1CO,-6.83% (inactive)
21,Cc1[nH]n(-c2ccccc2)c(=O)c1C(c1ccc(C(=O)O)cc1)c1c(C)[nH]n(-c2ccccc2)c1=O,-26.7% (inactive)

row,Compound,"activity change, negative = inhibition"
1,Cc1[nH]n(-c2ccccc2)c(=O)c1C(c1ccc(O)c([N+](=O)[O-])c1)c1c(C)[nH]n(-c2ccccc2)c1=O,-19.9% (inactive)
2,COc1ccc(CCNC(=O)C23CCC(C)(C(=O)C2Br)C3(C)C)cc1OC (configuration not stated),-15.7% (inactive)
3,Cn1c(CCNC(=O)c2ccc(Cl)c(Cl)c2)nnc1SCc1ccc(Cl)c(Cl)c1,-11.5% (inactive)
4,O=C(c1cc(-c2ccccc2)on1)N1CCN(c2ccncc2)CC1,-2.62% (inactive)
5,O=C(C1=C(O)C(=O)N(Cc2ccccc2)C1c1ccncc1)c1ccco1 (configuration not stated),-32.6% (inactive)
6,COc1cc(Cc2nccc3cc(OC)c(OC)cc23)c(S(=O)(=O)O)cc1OC,-0.945% (inactive)
7,CC=Cc1ccc2n(c1=O)C[C@H]1[C@H](CO)[C@@H](C(=O)NC3CCC3)[C@@H]2N1S(=O)(=O)c1cn(C)cn1 (mixture of isomers),-1.42% (inactive)
8,Cc1cc(C)c(C(N)=O)c(Nc2cccc3ccccc23)n1,-15.8% (inactive)
9,COc1ccc(Nc2nnc(-c3ccc(C(N)=O)cc3)c3ccccc23)cc1,-7.69% (inactive)
10,C[C@@H]1CN([C@@H](C)CO)C(=O)c2cc(NS(=O)(=O)c3cccs3)ccc2O[C@H]1CN(C)CC1CCCCC1,-0.808% (inactive)
11,COc1ccc(-c2cnc3c(c2)C(=O)N([C@@H](C)CO)C[C@@H](C)[C@@H](CN(C)Cc2cccnc2)O3)cc1,-6.34% (inactive)
12,C/C(=C\C(=O)c1ccccc1)Nc1ccc(N2CCOCC2)cc1,-30.2% (inactive)
13,CCCc1nnc(NS(=O)(=O)c2ccc(C)cc2)o1,-0.661% (inactive)
14,Cc1ccc(S(=O)(=O)n2nc(C)c(C#N)c2N)cc1,4.8% (inactive)
15,COC(=O)c1c(N)n(-c2ccc(NC(C)=O)cc2)c2nc3ccccc3nc12,-49% (inactive)
16,CC(C)C#Cc1ccc2c(c1)O[C@@H](CN(C)C(=O)CN(C)C)[C@@H](C)CN([C@@H](C)CO)S2(=O)=O,-9.31% (inactive)
17,CC(C)NC(=O)N(C)C[C@H]1OCCCC[C@H](C)Oc2ccc(NC(=O)Nc3ccccc3)cc2C(=O)N([C@H](C)CO)C[C@@H]1C,-11.9% (inactive)
18,CC(C)NC(=O)Nc1ccc2c(c1)C(=O)N([C@H](C)CO)C[C@H](C)[C@@H](CN(C)C(=O)Cc1ccccc1)OCCCC[C@H](C)O2,-10.9% (inactive)
19,C[C@@H]1CCCCO[C@H](CN(C)Cc2ccncc2)[C@H](C)CN([C@H](C)CO)C(=O)c2cc(NC(=O)C3CCCCC3)ccc2O1,-9.09% (inactive)
20,COc1ccc(NC(=O)Nc2ccc3c(c2)C(=O)N([C@H](C)CO)C[C@@H](C)[C@@H](CN(C)C(=O)CCC(F)(F)F)OCCCC[C@H](C)O3)cc1,-17.6% (inactive)
